# CDC25B CDK2 inh: primary biochemical HTRF screen for blockers of M-phase inducer phosphatase 2 binding to CDK2/cyclin A. AID 1259370, 2018. z-score (no concentration beside the values). P30305+P24941. HTRF CDC25B-CDK2/CyclinA binding, anti-His/anti-Flag; stronger effect = higher value. 94,000 tested, 0.72% active; in the data active = z-score above about 3.2
# TAR Tat displ: TAR RNA-Tat peptide displacers, HIV-1, primary screen, biochemical, FRET, FAM/TAMRA-labeled Tat; HIV-1 TAR RNA, Tat peptide displacement FRET; stronger effect = higher value; 100,000 tested, 0.6% active; AID 1259389, 2018; z-score (no concentration beside the values); active = z-score of 3 or more in at least 2 runs
# The depositor's hits bear a star; . = not tested or not shown. The list is not random: actives were taken first. Their share in the collection is about 0.86%.
SMILES,CDC25B CDK2 inh,TAR Tat displ
Cc1cccnc1NC(=O)Nc1ccc2c(c1)N(C)C(=O)CS2,5.7,-1.5
CCCc1ccc(-c2ccc(C(N)=O)cc2)cc1,-1.1,.
O=C(CN1C(=O)CSc2ccc(S(=O)(=O)N3CCCC3)cc21)NCCC1=CCCCC1,.,-0.06
Oc1cc(O)cc(/C=C/c2ccc(O)c(O)c2)c1,1.7,37*
COc1ccc2ccccc2c1C1CC(=O)N2CN(c3ccccc3)CSC2=C1C#N (stereo not drawn),4.8*,-1.1
N#CC1=C2SCN(c3ccc(F)cc3)CN2C(=O)CC1c1cccc(Br)c1 (stereo not drawn),3.3*,-1.8
O=C(Cn1ncn2nc(-c3ccccc3)cc2c1=O)NCc1ccc2c(c1)OCO2,.,2
COC(=O)c1sccc1S(=O)(=O)Nc1ccc(OC)c(OC)c1,.,1.7
O=C(O[C@@H]1Cc2c(O)cc(O)cc2O[C@@H]1c1cc(O)c(O)c(O)c1-c1c([C@H]2Oc3cc(O)cc(O)c3C[C@H]2OC(=O)c2cc(O)c(O)c(O)c2)cc(O)c(O)c1O)c1cc(O)c(O)c(O)c1,.,29*
Cc1cc(C)cc(N2C(=O)c3cc4occc4n3CC2(C)C(=O)NC2CCC(C)CC2)c1 (stereo not drawn),.,12*
CCOc1ccc(C2C3=C(Nc4nc(N)[nH]c(=O)c42)c2ccccc2C3=O)cc1 (stereo not drawn),14*,2.4
COCCN1CCn2c(nc3cc(Cl)ccc32)C1,0.96,0.82
CC(C)(C)c1csc(NC(=O)c2cccc(Cl)c2)n1,-0.32,.
N#Cc1c(SCC(=O)Nc2cccc(F)c2)nc2c(c1-c1ccco1)CCCC2,-1.7,.
COc1ccc2nc(N(CCN(C)C)C(=O)C3CCCCC3)sc2c1,.,1.3
COCCNc1sc(S(=O)(=O)c2ccccc2)nc1S(=O)(=O)c1ccc(Cl)cc1,-0.67,0.28
C=CCOc1c(Cl)cc(CNc2ccc3[nH]c(=O)[nH]c3c2)cc1OC,-0.61,1.6
CSc1ccc(C2CC(=O)N3CN(c4ccc(C)cc4)CSC3=C2C#N)cc1 (stereo not drawn),5.5*,-3.1
Cc1ccc(C)n1-c1sccc1C(=O)NN,-1.6,.
Cc1nn(CCCC(=O)NC(C)CCc2ccco2)c(=O)c2cc3occc3n12 (stereo not drawn),-0.49,0.82
Cc1nc2cccnc2n1-c1ccc(CCC(=O)O)cc1,1.8,6.5
O=C(c1noc2c1CCc1sccc1-2)N1CC=C(c2ccccc2)CC1,.,-0.14
COc1ccc(-c2nnc3[nH]c(=O)n(C)c(=O)c3n2)cc1OC,-2.7,8.2*
O=C(CSc1nc2ccccc2c(=O)[nH]1)NC1CCCC1,.,3.2
N#CC1=C2SCN(c3ccc(F)cc3)CN2C(=O)CC1c1cccc(F)c1 (stereo not drawn),6.4*,-3.9
SMILES,CDC25B CDK2 inh,TAR Tat displ
O=C(CSc1n[nH]c(-c2ccncc2)n1)c1c[nH]c2ccccc12,6.8*,-0.52
COCCNC(=O)N1CCc2cc(S(=O)(=O)N3CCc4ccccc43)ccc21,.,0.83
COC(=O)c1sccc1NC(=O)COCc1cc(-c2cccs2)on1,.,0.14
COc1ccc(C2CC(=O)N3CN(c4ccc(CCO)cc4)CSC3=C2C#N)cc1 (stereo not drawn),6*,0.63
COc1ccc(CN2CSC3=C(C#N)C(c4ccc(OC)cc4)CC(=O)N3C2)cc1 (stereo not drawn),6.3*,2.3
O=C1c2ccccc2-c2onc3c(N4CCN(c5ccc(F)cc5)CC4)cc(NCCO)c1c23,6.3,2.4
Clc1ccc2nc(N3CCN(c4ccccc4)CC3)c3nncn3c2c1,-1.5,1.1
Cc1c(NC(=O)Nc2ccccc2Cl)sc2nc3n(c(=O)c12)CCC(C)CC3 (stereo not drawn),-2.5,0.25
Cc1ccc2[nH]c(CSc3nnc(COc4ccc(Cl)c(C)c4)n3C)cc(=O)c2c1,.,0.24
COCCNC(=O)NC1COc2ccc(OC)cc2C1 (stereo not drawn),.,1.9
Cc1ccccc1/C=C/c1nn2c(-c3ccoc3C)nnc2s1,-1.2,0.29
CC1=C(c2ccc(C)cc2)S(=O)(=O)N=C1N1CCOCC1,-2.7,1.8
O=C(Cn1cnc(S(=O)(=O)N2CCCC2)c1)NCc1ccc2c(c1)OCO2,.,1.3
O=C(O)C1Cc2c([nH]c3ccccc23)C(c2ccccc2)N1 (stereo not drawn),0.74,.
Nc1oncc1-c1ccc(Cl)cc1,-2.2,0.56
CCOc1cccc2c1Oc1[nH]c(-c3cc(OC)c(OC)c(OC)c3)nc(=S)c1C2,-1.4,.
C=CCOc1ccc(CNc2ccc3[nH]c(=O)[nH]c3c2)cc1OC,1.2,-0.17
O=C(CCc1nnc2ccc(NCc3ccc(F)cc3)nn12)Nc1ccc(Cl)cn1,.,1.5
Cc1cc(O)c2c(c1O)C(=O)c1c(O)cc(C)c(O)c1C2=O,.,0.53
CC1(C)OC(=O)C(=Cc2ccc(Cl)cc2Cl)C(=O)O1,9.2*,.
O=C1Nc2cc(Cl)ccc2SC2CCCCC2O1 (stereo not drawn),20*,.
COc1ccc(NC(=O)c2sc(=S)n3c2[nH]c(=O)c2ccccc23)cc1OC,.,3.6
CCN(CC)CCNc1cc(N2CCOCC2)c2noc3c2c1C(=O)c1ccccc1-3,-4.9,6.5*
CC(=O)Oc1ccc(OC(C)=O)c2c1C(=O)c1ccccc1C2=O,17*,.
CCCC(=O)Nc1nc2cc(NS(C)(=O)=O)ccc2s1,.,1.6
SMILES,CDC25B CDK2 inh,TAR Tat displ
COc1cccc(C[C@H]2NC[C@H](O)[C@H]2OC(C)=O)c1,.,3.8*
COc1ccccc1NC(c1ccccc1)c1nnc(-c2ccccc2F)o1 (stereo not drawn),-1.8,1.3
O=C(NCCCO)c1nnc(Cc2ccc3c(c2)OCO3)o1,0.39,1
CCCN1CCN(c2cc(NCCCOCC)c3c4c(onc24)-c2ccccc2C3=O)CC1,1.9,6.3*
Cc1cccc(Nc2nn3c(=O)c4cc5c(cc4nc3s2)OCO5)c1,.,13*
COc1cccc(NC(=O)c2noc3c2CSc2ccccc2-3)c1,-0.11,1
N#Cc1nc(/C=C/c2cccs2)oc1N1CCNCC1,9.3*,-1.5
CCCC[C@H](NC(C)=O)C(=O)O,-0.11,.
COc1ccccc1N1CSC2=C(C#N)C(c3ccc(Br)cc3)CC(=O)N2C1 (stereo not drawn),1.5,-4.8
O=C(NCCCN1CCN(c2ccc(F)cc2)CC1)c1cc2c(s1)-c1ccsc1CC2,.,1.5
COCCNC(=O)C(=O)Nc1c2c(nn1-c1ccc(Cl)cc1)CSC2,.,0.42
CCN(CC)CCNC(=O)c1ccc2c(=O)[nH]c3c(C(=O)NC(C)C)sc(=S)n3c2c1,.,6.4*
COc1c(C)cc([N+](=O)[O-])cc1[N+](=O)[O-],-1.2,.
O=C(NCC(c1cccs1)S(=O)(=O)c1cccs1)c1ccco1 (stereo not drawn),.,0.29
C(=C\c1ccccc1)/CNCCSc1nnnn1-c1ccccc1,-2.1,-2.1
O=C(O)c1c[nH]c2ccc(S(=O)(=O)N3CCCC3c3ccco3)cc2c1=O (stereo not drawn),-1.1,5.5*
Cc1cc2nc(NC3=NCN(CCN4CCOCC4)CN3)nc(C)c2cc1C,11*,.
O=C(O)C1CCCN1c1ncc(Cl)cc1[N+](=O)[O-] (stereo not drawn),.,-13
Cc1c(C(=O)O)sc2ncnc(NC(C)C)c12,.,0.33
CC1(C(=O)NC2CCCC2)Cn2c(ccc2-c2ccco2)C(=O)N1Cc1ccco1 (stereo not drawn),.,3.7*
O=C(O)c1ccc2nc(-c3ccco3)c(-c3ccco3)nc2c1,.,51*
O=C(O)CN(CC(=O)O)CC(=O)O,3.6*,.
